Test results from PubChem BioAssay (NCATS).
Inconclusive results are not listed. Calls of active or inactive are those of the source. Calls follow the shape of the dose curve; as a rule, active = well fitted inhibition curve with a large enough effect; inconclusive = small, poorly fitted or top-dose-only effect; inactive = flat fitted curve, though single readings scatter.

biological target: Glutathione peroxidase 1 (Homo sapiens) (UniProt P07203); assay: Primary qHTS Assay for Inhibitors of Recombinant Selenoprotein Glutathione Peroxidase 1 (GPX1) (AID 1845191); conditions: recombinant GPX1, GR-coupled NADPH fluorescence, 15 min; series mostly up to 48.8 µM; activity, negative = inhibition: at the top concentration; also: nearly all actives have a fitted effect of over 65% in size
From the text: Assay Provider: Elias S.J. Arner MD PhD.
Department of Medical Biochemistry and Biophysics
Karolinska Institutet, Solna, Stockholm, Sweden
Selenoprotein glutathione peroxidases (GPX), like the ubiquitously expressed GPX1 and the ferroptosis modulator GPX4, enact their antioxidant activities by reducing hydroperoxides using glutathione. […] GPX1 and GPX4 inhibitors have thus shown promise as anti-cancer agents. Existing inhibitors are often promiscuous, or modulate GPX activity only indirectly, so novel direct inhibitors identified through screening against GPX1 and GPX4 could be valuable. Here, we developed optimized glutathione reductase (GR)-coupled GPX assays for the biochemical high-throughput screen (HTS) of almost 12,000 compounds with known mechanisms of action. Initial hits were triaged using a GR counter-screen, assessed for isoform specificity using a separate GPX2 assay, and were assessed for general selenocysteine-targeting activity using a thioredoxin reductase (TXNRD1) assay. With this suite of assays, we identified novel GPX1/GPX2- and GPX4-specific inhibitors and can here present a validated pipeline for future discovery research for selenoprotein-targeting agents.
SEQUENCE No. (e.g., 1, 2, 3, etc.); […] (e.g., Cells, Incubation, Reagent, etc.); VALUE; DESCRIPTION.
1; Reagent 1; 3 uL; GPx1 enzyme or no enzyme control in 1536-well, black, solid Greiner assay plate.
2; Compound; 25 nL; Kalypsis pin tool (Wako USA) equipped with a 1536-well pin head.
3; Incubation; 30 min; room temperature.
4; Reagent 2; 1 uL; 10 nM GPX1, 1 mM GSH, 0.5 mM CHP, 0.5 mM NADPH, 100 nM GR, 0.01% BSA substrate
5; Detection; Fluorescence; ViewLux microplate reader, excitation 340 nm and emission 450 nm.
6; Incubation; 15 min; room temperature.
7; Detection; Fluorescence; ViewLux microplate reader, excitation 340 nm and emission 450 nm.
NOTES (numbers refer to Sequence numbers above)
1. 3 uL of 16.66 nM GPX1 and 0.016% BSA in assay buffer (50 mM Tris-HCl, 2 mM EDTA (pH 7.5), 150 mM NaCl) was added to columns 3-48 of 1536-well assay plates using a BioRAPTR Flying Reagent Dispenser (Let's Go Robotics (LGR), Carlsbad, CA). A no-enzyme control (0.01% BSA in TES assay buffer) was added to columns 1-2.
2. 25 nL of test compounds and DMSO controls were added to each well with a pin tool (Kalypsys).
3. The assay plates were incubated for 30 minutes at room temperature.
4. 1 uL of master mix (500 nM glutathione reductase (GR), 5 mM reduced glutathione (GSH), 2.5 mM NADPH in assay buffer) was added. 1 uL of cumene hydroperoxide (CHP) ([2.5 mM] in 50% EtOH) was then added within 5 minutes to initiate the reaction. Final concentrations were: 10 nM GPX1, 1 mM GSH, 0.5 mM CHP, 0.5 mM NADPH, 100 nM GR, 0.01% BSA.
5. Initial fluorescence readout (t=0) at 340/450 nm was measured using a ViewLux multimodal detector (PerkinElmer, Waltham, MA).
7. Endpoint fluorescence readout (t=15) at 340/450 nm was measured 15 min after room temperature incubation.
% is scaled to controls: 0 for no effect and ±100 for the full control effect.

Chain of Glutathione peroxidase 1 (Homo sapiens) (P07203 whole entry, looked up): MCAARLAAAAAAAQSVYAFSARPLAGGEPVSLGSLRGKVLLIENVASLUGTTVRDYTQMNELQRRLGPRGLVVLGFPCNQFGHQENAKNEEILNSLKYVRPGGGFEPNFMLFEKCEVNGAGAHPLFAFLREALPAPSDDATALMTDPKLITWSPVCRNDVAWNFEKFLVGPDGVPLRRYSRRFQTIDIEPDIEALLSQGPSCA

Row | Compound | activity, negative = inhibition | Potency | outcome
1 | CC1(C)O[C@@H]2C[C@H]3[C@@H]4CCC5=CC(=O)CC[C@]5(C)[C@@]4(F)[C@@H](O)C[C@]3(C)[C@]2(C(=O)CCl)O1 | -2.75% (inactive) |  | 
2 | N[C@@H](Cc1cnc[nH]1)C(=O)O | -9.89% (inactive) |  | 
3 | CC[C@@H](CO)NCCN[C@@H](CC)CO | 0.426% (inactive) |  | 
4 | CC(=O)N(O)CCCCCNC(=O)CCC(=O)N(O)CCCCCNC(=O)CCC(=O)N(O)CCCCCN |  | inactive | 
5 | C#C[C@]1(O)CC[C@H]2[C@@H]3CCC4=CC(=O)CC[C@@H]4[C@H]3CC[C@@]21C | -0.0169% (inactive) |  | 
6 | CN(C)CC/C=C1\c2ccccc2Sc2ccc(Cl)cc21 |  |  | inactive
7 | CCN(CCCc1ccccc1)CCCc1ccccc1 | -9.26% (inactive) |  | 
8 | COC1=CC(=O)C[C@@H](C)[C@]12Oc1c(Cl)c(OC)cc(OC)c1C2=O | -20% (inactive) |  | 
9 | O=C1OC2(c3ccc(O)cc3Oc3cc(O)ccc32)c2ccccc21 | -23.2% (inactive) |  | 
10 | C[N+]1(CCCCC[N+]2(C)CCCC2)CCCC1 |  | inactive | 
11 | OC[C@@H](O)[C@@H](O[C@@H]1O[C@H](CO)[C@H](O)[C@H](O)[C@H]1O)[C@H](O)[C@@H](O)CO |  |  | inactive
12 | c1ccc(CNCCNCc2ccccc2)cc1 |  |  | inactive
13 | CC(=O)[C@H]1CC[C@H]2[C@@H]3C[C@H](C)C4=CC(=O)CC[C@]4(C)[C@H]3[C@@H](O)C[C@]12C |  |  | inactive
14 | CC(=O)Oc1ccc(C(c2ccc(OC(C)=O)cc2)c2ccccn2)cc1 | -9.39% (inactive) |  | 
15 | CCCSS/C(CCO)=C(\C)N(C=O)Cc1cnc(C)nc1N | -14% (inactive) |  | 
16 | O=C1c2ccccc2C(=O)C1c1ccccc1 | 4.98% (inactive) |  | 
17 | CC(C)COC(=O)OCN1C(=O)CN(CCN2CC(=O)N(COC(=O)OCC(C)C)C(=O)C2)CC1=O | -3.2% (inactive) |  | 
18 | Cc1ccnc(NS(=O)(=O)c2ccc(N)cc2)n1 |  |  | inactive
19 | CN1CCN(CCCN2c3ccccc3Sc3ccc(S(=O)(=O)N(C)C)cc32)CC1 | 1.05% (inactive) |  | 
20 | C[C@]12C=CC(=O)C=C1CC[C@@H]1[C@@H]2[C@@H](O)C[C@@]2(C)[C@H]1CC[C@]2(O)C(=O)CO |  | inactive | 

Row | Compound | activity, negative = inhibition | Potency | outcome
21 | CCCCCC=CCC=CCCCCCCCC(=O)OCC | 1.61% (inactive) |  | 
22 | NC(=NCCCCCCN=C(N)/N=C(\N)Nc1ccc(Cl)cc1)/N=C(\N)Nc1ccc(Cl)cc1 |  | inactive | 
23 | CC[C@H](C)C(=O)O[C@H]1CCC=C2C=C[C@H](C)[C@H](CC[C@@H]3C[C@@H](O)CC(=O)O3)[C@H]21 |  | inactive | 
24 | C1CCc2nnnn2CC1 |  |  | inactive
25 | COCc1c(C(C)C)nc(C(C)C)c(/C=C/[C@@H](O)C[C@@H](O)CC(=O)O)c1-c1ccc(F)cc1 | -9.64% (inactive) |  | 
26 | C=C1C[C@H]2[C@@H]3C=C(C)C4=CC(=O)CC[C@]4(C)[C@H]3CC[C@]2(C)[C@@]1(OC(C)=O)C(C)=O | -9.77% (inactive) |  | 
27 | COC(=O)C1=C(C)NC(C)=C(C(=O)O[C@@H]2CCCN(Cc3ccccc3)C2)[C@@H]1c1cccc([N+](=O)[O-])c1 | -22.8% (inactive) |  | 
28 | CNCCC=C1c2ccccc2CCc2ccccc21 |  | inactive | 
29 | CN1CCC[C@@H]1c1cccnc1 | 3.08% (inactive) |  | 
30 | CO/N=C1\CN(c2nc3c(cc2F)c(=O)c(C(=O)O)cn3C2CC2)CC1CN (stereo not given) | -29.1% (inactive) |  | 
31 | OC[C@H]1O[C@@H](n2cnc3c(=S)nc[nH]c32)[C@H](O)[C@@H]1O | 2.42% (inactive) |  | 
32 | COc1cccc(OC)c1C(=O)N[C@@H]1C(=O)N2[C@@H]1SC(C)(C)[C@@H]2C(=O)O |  | inactive | 
33 | CN1C2CCC1CC(OC(=O)c1c[nH]c3ccccc13)C2 (stereo not given) |  |  | inactive
34 | Cc1onc(-c2c(Cl)cccc2Cl)c1C(=O)N[C@@H]1C(=O)N2[C@@H]1SC(C)(C)[C@@H]2C(=O)O |  | inactive | 
35 | NC(CO)(CO)CO | -18.8% (inactive) |  | 
36 | Oc1cc(O)c2c(c1)O[C@H](c1ccc(O)c(O)c1)[C@H](O)C2 |  |  | inactive
37 | CNCC[C@@H](Oc1ccccc1C)c1ccccc1 | -15.6% (inactive) |  | 
38 | CC1(C)CCC(NC(=O)[C@@H](N)CCC(=O)O)CC1 | -7.8% (inactive) |  | 
39 | CC(O)(P(=O)(O)O)P(=O)(O)O | 0.531% (inactive) |  | 
40 | CC(=O)OCC(=O)[C@@]12N=C(C)O[C@@H]1C[C@H]1[C@@H]3CCC4=CC(=O)C=C[C@]4(C)[C@H]3[C@@H](O)C[C@@]12C |  | inactive | 
